Compound activity deposited in PubChem by several laboratories.
Hits are enriched below; roughly 4.7% of the tested compounds scored in any of these assays.
SKKanGAS inh: blocks kanamycin growth of S. pyogenes SKKanGAS strain. BacTiter-Glo, 6 h. inhibition, % at 7.5 µM. 1.3% of 300,000 active;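 active = mean replicate score, as percent of positive control median, at least 50; inconclusive = mean below 50 but one replicate at or above 50; inactive = mean and every replicate below 50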;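 note: strain carries kanamycin resistance gene driven by streptokinase promoter and grows in 40 µg/ml kanamycin; loss of luminescence reflects streptokinase promoter inhibition or plain growth inhibition; 0% = median of DMSO wells and 100% = positive control at its reference dose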
PfHsp90 yeast 2: inhibits growth of yeast expressing Plasmodium falciparum Hsp90; 0.32% of 310,000 active; inhibition, % at 9.4 µM; S. cerevisiae expressing PfHsp90, BacTiter-Glo ATP, 48 h; yeast lacking PDR1 and PDR3 efflux regulators;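 active = every replicate shows inhibition above about 80%, whatever the replicate mean, limit read from the data; inconclusive = mean inhibition reaches the set limit but some replicate falls short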;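 note: 0% = DMSO neutral controls and 100% = 20 µM radicicol positive controls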
tim10-1 inh: inhibits growth of tim10-1 mutant yeast; AID 463190; S. cerevisiae tim10-1 ts strain growth, BacTiter-Glo, 24 h; inhibition, % at 20 µM; 2.2% of 330,000 active;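 active = inhibition of at least 40%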;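 note: mutant grown at 25 °C; 0% = DMSO wells with yeast and 100% = wells holding no yeast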
Calb FLC: affects C. albicans growth with fluconazole | C. albicans CaCi-2 (fluconazole-resistant clinical isolate) + fluconazole, Alamar Blue growth, 48 h | growth inhibition, % (test concentration not listed) | 0.57% of 300,000 active | AID 1979;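 active = growth inhibition above about 58% in most replicates, limit read from the data, passing the limit was not always enough; inconclusive = exactly half the replicates above a set limit; inactive = most replicates below a set limit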;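 note: all wells also contain fluconazole at 8 µg/ml as a sub-toxic cotreatment; 0% = median of DMSO wells and 100% = median of geldanamycin control wells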
tim23-1 inh: tim23-1 yeast growth inhibition | S. cerevisiae tim23-1 growth, BacTiter-Glo luminescence, 24 h | inhibition, % at 20 µM | 1.3% of 330,000 active;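 active = growth inhibition of the mutant yeast at or above 50%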;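 note: temperature-sensitive mutant grown at 25 °C; plate controls were DMSO-treated mutant yeast for no effect and medium wells lacking yeast for full effect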
TIM10 inh: growth inhibitors of TIM10 yeast strain. inhibition, % at 10 µM. S. cerevisiae TIM10 strain growth, BacTiter-Glo luminescence, 24 h. 1.4% of 330,000 active;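 active = inhibition of 40% or more at the single tested concentration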;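 note: wild-type TIM10 isogenic control strain grown at permissive 25 °C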
tim10-1 conf: tim10-1 yeast growth inhibition, confirmed; shares compounds with tim10-1 inh; AID 463213; inhibition, % at 20 µM; S. cerevisiae tim10-1 ts strain growth, BacTiter-Glo, 24 h; 56% of 7,400 active;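 active = inhibition of yeast growth at or above a set limit in either of two repeat tests at 20 µM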;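 note: tim10-1 mutant grown at permissive 25 °C to find synthetic lethal compounds; 0% = DMSO yeast wells and 100% = medium wells without yeast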
tim10 confirm: TIM10 yeast growth inhibition, confirmed | shares compounds with TIM10 inh | S. cerevisiae tim10 strain growth, BacTiter-Glo luminescence, 24 h | inhibition, % at 10 µM | 63% of 4,600 active | AID 463215;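 active = inhibition of yeast growth at or above a set limit in either of two replicates at 10 µM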;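 note: this counterscreen used the strain with wild-type TIM10; 0% = yeast with DMSO and 100% = medium wells lacking yeast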
tim23-1 confirm: tim23-1 yeast growth inhibition, confirmed | S. cerevisiae tim23-1 growth, BacTiter-Glo luminescence, 24 h | inhibition, % at 20 µM | AID 463218 | 83% of 4,400 active | shares compounds with tim23-1 inh;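 active = inhibition above about 39% in either of two replicate wells at 20 µM, limit read from the data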;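 note: temperature-sensitive tim23-1 mutant grown at 25 °C; 0% = DMSO wells with yeast and 100% = medium wells without yeast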
The depositor's hits bear a star; ? = inconclusive; . = no result shown; ! = not confirmed by another sample.

SMILES	SKKanGAS inh	PfHsp90 yeast 2	tim10-1 inh	Calb FLC	tim23-1 inh	TIM10 inh	tim10-1 conf	tim10 confirm	tim23-1 confirm
CCCCNC(=S)NC(=O)c1ccc([N+](=O)[O-])cc1	1	.	52*	1	53*	27	30	.	53*
COc1cc(OC)cc(C(=O)O/N=C(\N)c2cccc(C)c2)c1	18	-20	53*	9	86*	79*	40*	85*	83*
CCCCCCCCCCCCCCCCn1cc[n+](C)c1	114*	129*	93*	86*!	55*	67*!	53*	58*	63*
CCc1noc(C)c1C(=O)OCC(=O)NCc1ccccc1	.	8	2	.	11	0	.	.	.
Cc1cc(C)c(NC(=O)CC(=O)c2ccccc2)c(Cl)c1	1	-2	29	-10	27	4	.	.	.
O=C(NCc1ccc(N2CCCC2=O)cc1)c1cc(COc2c(F)cccc2F)on1	-10	-5	0	12	10	0	.	.	.
Cc1cc(NCc2ccccc2)nc(-c2ccccc2O)n1	17	.	64*	8	47	66*	49*	46*	.
Cc1nc2c(-c3ccc(F)cc3)cnn2c(N)c1-c1ccccc1	19	8	46*	-6	74*	45*	35*	52*	42*
Cn1ncc2c(Nc3ccc(O)cc3)nc(Cl)nc21	-1	-8	-21	6	15	8	.	.	.
C/C(=N\NC(=O)c1cccnc1)c1cc2ccccc2o1	-3	-20	-11	-9	-3	-9	.	.	.
CC(=O)c1ccc(N(C(=O)CNC(=O)c2ccco2)C(C(=O)NC2CCCC2)c2ccncc2)cc1 (stereo not drawn)	-1	10	-7	28	14	11	.	.	.
NC(=O)N/N=C/c1sc(N2CCCCC2)nc1-c1cccs1	4	-15	9	2	31	36	.	.	.
COC(=O)c1ccccc1NC(=O)CNCCc1ccc(OC)c(OC)c1	-2	5	-3	-3	1	-8	.	.	.
O=C(CCSc1ccccc1Cl)Nc1cccc([N+](=O)[O-])c1	-4	13	56*	-15	54*	52*	50*	29	62*
CCN(C[C@H]1N[C@@](Cc2ccccc2)(C(=O)OC)[C@H]2C(=O)N(Cc3ccccc3)C(=O)[C@@H]12)C(=O)Nc1ccc(C)cc1	.	3	16	.	18	8	.	.	.
CC(=O)Oc1c(Cl)c(N2CCOCC2)c(OC(C)=O)c2ccccc12	6	-12	49*	43	53*	39	41*	.	41*
Cc1ncoc1C(=O)NC1CC(C)(C)Cc2c1cnn2-c1ccccc1 (stereo not drawn)	0	-2	16	-9	9	9	.	.	.
COc1ccc(CCNC(=O)c2c(O)c3cccc4c3n(c2=O)CC4)cc1	13	6	5	-20	-3	8	.	.	.
Cc1ccsc1C(=O)Nc1cccc(-n2cnnn2)c1	0	15	13	7	3	9	.	.	.
CCN1C[C@@H]2[C@@H]3C(=O)N(Cc4ccccc4)C(=O)[C@@H]3[C@](Cc3ccccc3)(C1=O)N2C(=O)c1ccc(C)cc1	.	17	.	.	.	.	.	.	.
CCOC(=O)N=Nc1c2ccccc2c2nc3no[nH]c3nc12	9	108*	76*	112*	55*	86*	81*	96*	81*
CCCn1nc([N+](=O)[O-])c(C(C#N)c2nc3ccccc3s2)c(Cl)c1=O (stereo not drawn)	4	-15	73*	99*	72*	68*	62*	88*	34
COc1ccc2c(c1)[C@H]1[C@H](CO2)[C@H](c2ccccc2)[C@]2(C)C(=O)Nc3ccc(F)cc3C(=O)N12	.	-12	17	.	27	13	.	.	.
Cc1cc2c([nH]c3ccccc32)c2c1OC(C)(C)C=C2	39	18	63*	21	56*	23	49*	.	70*
Cc1ccc(C(=O)OCn2ncc(Cl)c(Cl)c2=O)cc1	7	96*	75*	114*	79*	72*	78*	70*	71*
SMILES	SKKanGAS inh	PfHsp90 yeast 2	tim10-1 inh	Calb FLC	tim23-1 inh	TIM10 inh	tim10-1 conf	tim10 confirm	tim23-1 confirm
CCN1C(=O)/C(=C\N(C(C)=O)c2ccccc2)OC1=S	-3	-8	49*	5	70*	61*	57*	58*	57*
CCNC(=S)NNC(=O)c1cc(-c2cccc(OC)c2)nc2ccccc12	25	-17	56*	22	56*	40	50*	.	54*
O=C(OCn1ncc(Cl)c(Cl)c1=O)c1ccc(C(F)(F)F)cc1	5	52	75*	106*	78*	42*	74*	41*	79*
O=C(CCc1ccc(Oc2cc([N+](=O)[O-])cc([N+](=O)[O-])c2)cc1)N1CCCCCC1	14	-21	43*	-9	51*	45*	39*	42*	50*
CN(N)c1nc(-c2ccccc2)cc(-c2ccccc2)n1	44	1	44*	8	56*	50*	39*	43*	54*
O=C(Nc1ccc(Nc2ccccc2)cc1)c1ccc(Cl)c([N+](=O)[O-])c1	6	8	46*	12	73*	23	28	.	57*
CC(C)(C)OC(=O)N1CCC(NC(=O)c2nc[nH]c2C(=O)NCC(=O)OCc2ccccc2)CC1	3	5	0	-2	7	10	.	.	.
N/C(=N\OC(=O)CCC1CCCCC1)c1cccc([N+](=O)[O-])c1	6	5	79*	-20	54*	62*	79*	49*	77*
COc1cccc(CN2CCNC(=O)C2CC(=O)NCCCC2CCCC2)c1OC (stereo not drawn)	5	-5	2	-7	-3	11	.	.	.
CCC(=O)NNC(=S)NC(=O)c1ccc(C)cc1	22	9	-6	20	-26	8	.	.	.
Cc1ccnc(NS(=O)(=O)c2ccc(NC(=O)c3snnc3C)cc2)n1	-3	33	13	-3	14	2	.	.	.
CCOC(=O)c1sc(=S)n(CC)c1N	-4	20	-11	-2	7	2	.	.	.
CC(C)(C)NC(=O)CC1C[C@H](C(=O)N2CCCCC2)[C@@]2(C)c3[nH]c4ccccc4c3CCN2C1=O (stereo partly drawn)	.	-3	5	.	6	9	.	.	.
O=c1c2c3c(sc2ncn1/N=C/c1ccncc1)CCCC3	-3	10	61*	15	66*	43*	62*	50*	27
CC(C)Cn1c(N)c(C(=O)COC(=O)c2c(O)c(Cl)cc(Cl)c2Cl)c(=O)n(C)c1=O	.	-21	42*	.	51*	26	26	.	58*
CCOC(=O)c1ccc(N2C(=O)CC(N3CCN(Cc4ccccc4)CC3)C2=O)cc1 (stereo not drawn)	-6	5	28	-4	26	8	.	.	.
COc1ccc2nc(-c3ccccc3)nc(C3CCCCC3)c2c1	13	-2	26	0	21	10	.	.	.
